From PubChem BioAssay
Only some compounds are listed: those with a hit (about 4.5% of all), similar ones and a draw of the others.
GAA850 FXN act = increases GAA850 frataxin promoter reporter activity. HEK293 lucGAA850 FXN promoter luciferase reporter, 24 h; percent of 10 µM SAHA response. activation, % at 6 µM. hit rate 0.56% among 360,000. AID 540364;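 active means activation above the average of all compounds screened plus 3 SD, cutoff fixed separately per campaign, cut at about 7.5% in these data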
DAX1 inh-1 = NR0B1 (DAX1) inhibition; P51843; HEK293 Gal4-DAX1 luciferase reporter, luminescence; inhibition, % at 6.75 µM; hit rate 0.99% among 340,000;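 active means inhibition above the mean over all tested compounds plus 3 SD, cut at about 4.2% in these data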;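 further: inhibition shows as a rise in luminescence from relieved DAX1 repression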
Target sequence (P51843 207-470 limits assumed): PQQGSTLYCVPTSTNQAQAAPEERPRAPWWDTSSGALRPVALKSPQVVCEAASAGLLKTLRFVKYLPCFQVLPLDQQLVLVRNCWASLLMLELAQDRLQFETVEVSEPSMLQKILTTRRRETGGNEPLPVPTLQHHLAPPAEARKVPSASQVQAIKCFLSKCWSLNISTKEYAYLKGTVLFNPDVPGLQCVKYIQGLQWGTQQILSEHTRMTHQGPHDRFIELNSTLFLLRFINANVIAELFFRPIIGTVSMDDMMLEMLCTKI
DAX1 inh-2 = DAX1 (NR0B1) inhibition, primary screen; HEK293T StAR-luciferase reporter, SF-1/DAX-1 repression relief; inhibition, % at 6.8 µM; hit rate 1.1% among 370,000; AID 652010;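 active means inhibition above the mean over all tested compounds plus 3 SD, cut at about 3.6% in these data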;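 further: higher inhibition means more luminescence from relief of DAX-1 repression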
hcDAF-12 act = H. contortus DAF-12 activation, primary screen. HEK293 hcDAF-12 lit1-tk-luc reporter, luminescence; 0% DMSO, 100% Δ7-dafachronic acid. activation, % at 6.8 µM. hit rate 1.4% among 370,000;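 active means activation above the mean of all tested compounds plus 3 SD, cut at about 5.5% in these data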
hgDAF-12 ag = hgDAF-12 agonism, primary luciferase screen. HEK293 GAL4-hgDAF12 UAS-luciferase reporter, agonist luminescence; normalized to butyrate control. activation, % at 6.8 µM. hit rate 1.8% among 370,000;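 active means activation above a cutoff set at the mean of all screened compounds plus 3 SD, cut at about 10% in these data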
ssDAF-12 act = activators of S. stercoralis DAF-12 nuclear receptor; HEK293 ssDAF-12/GRIP1 lit1-tk-luc reporter, luminescence; % of 3 µM dafachronic acid response; activation, % at 6.8 µM; hit rate 1% among 370,000; AID 652126;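 active means activation above the mean over all tested compounds plus 3 SD, cut at about 0.9% in these data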
hgDAF12 conf = confirmation of H. glycines DAF-12 agonists; shares compounds with hgDAF-12 ag; HEK293 GAL4-hgDAF12 luciferase reporter, agonist mode; percent of butyrate response; activation, % at 6.8 µM; hit rate 80% among 3,300;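 active means mean activation over triplicate wells above the hit cutoff derived from the earlier primary screen, cut at about 11% in these data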
LXRb DAF12 ctr = counter-screen for DAF-12 agonists: agonists of human LXR-beta | AID 743051 | HEK293 Gal4-LXR luciferase reporter, 24 h | 3,300 tested, under 10 active | shares compounds with hgDAF-12 ag | activation, % at 6.8 µM;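 active means mean activation of the triplicate above a set limit carried over from the primary screen, none filed active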
Target sequence (P55055 whole entry, looked up, the tested form may be a part): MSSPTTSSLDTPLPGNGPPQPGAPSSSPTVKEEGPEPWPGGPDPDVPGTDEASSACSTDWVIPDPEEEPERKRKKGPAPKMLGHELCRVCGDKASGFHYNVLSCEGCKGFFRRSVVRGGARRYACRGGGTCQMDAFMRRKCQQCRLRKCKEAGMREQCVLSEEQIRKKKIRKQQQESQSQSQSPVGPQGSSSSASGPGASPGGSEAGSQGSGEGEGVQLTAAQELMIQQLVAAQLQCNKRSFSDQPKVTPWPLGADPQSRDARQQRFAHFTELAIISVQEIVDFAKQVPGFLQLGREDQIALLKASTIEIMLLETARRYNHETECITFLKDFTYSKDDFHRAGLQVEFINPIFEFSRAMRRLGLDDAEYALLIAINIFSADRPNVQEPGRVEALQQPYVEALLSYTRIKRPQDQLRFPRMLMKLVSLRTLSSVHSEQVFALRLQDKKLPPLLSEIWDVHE
Large screens that a line does not name were inactive (follow-up assays come after a bar, where shown).

CNC(=O)CSCc1cnn(-c2ccccc2)c1-n1cccc1	none
O=C(Nc1ccc2c(c1)CCC2)c1cnccn1	DAX1 inh-2 4.4, hgDAF-12 ag 16.6 | hgDAF12 conf 15.0 | LXRb DAF12 ctr inactive
C[C@H]1COc2cc(Br)ccc2S(=O)(=O)N1Cc1cn(CC2CCCCC2)nn1	none (no result: GAA850 FXN act, DAX1 inh-1)
CCC(N=c1cc(-c2ccc(OC)cc2)oc2ccc(C)cc12)C(=O)O (configuration not stated)	DAX1 inh-2 3.9, hgDAF-12 ag 14 | hgDAF12 conf 13 | LXRb DAF12 ctr inactive
N#CCC[C@@H]1CC[C@]2(CCCN(S(=O)(=O)c3ccccc3)C2)O1	none (no result: GAA850 FXN act, DAX1 inh-1)
O=C(/C=C/c1ccccc1)Nc1ccc(Cl)cn1	hgDAF-12 ag 14 | hgDAF12 conf 20 | LXRb DAF12 ctr inactive
N#C/C(=C\c1ccc(OCc2cccc(C(=O)O)c2)cc1)C(=O)NCc1ccco1	DAX1 inh-2 3.8, hgDAF-12 ag 14.6 | hgDAF12 conf 18.4 | LXRb DAF12 ctr inactive
COc1ccc(-c2ccc(C(=O)Nc3cccc(F)c3)c3occc23)c(C)c1	DAX1 inh-2 3.7, hgDAF-12 ag 14 (no result: DAX1 inh-1) | hgDAF12 conf inactive | LXRb DAF12 ctr inactive
CC(C)(C)c1ccc(C(=O)Nc2ncn[nH]2)cc1	hgDAF-12 ag 13.7 | hgDAF12 conf 12.6 | LXRb DAF12 ctr inactive
COc1cc(O)c2c(c1)OC(C)(C)CC2=O	none
S=C(c1ccc(-c2cccc(Cl)c2)o1)N1CCCCC1	DAX1 inh-2 4.2, hcDAF-12 act 6.3, hgDAF-12 ag 26.7, ssDAF-12 act 1.1 | hgDAF12 conf 21.1 | LXRb DAF12 ctr inactive
CCOC(=O)CSc1nc2cc3c(cc2cc1C#N)OCCO3	DAX1 inh-1 12, hgDAF-12 ag 17 | hgDAF12 conf 12 | LXRb DAF12 ctr inactive
C/C(=N\NC(=O)c1nn(C)cc1Br)c1cccc(NC(=O)c2ccncc2)c1	hgDAF-12 ag 18 | hgDAF12 conf inactive | LXRb DAF12 ctr inactive
O=C(COc1ccccc1Cl)Nc1ccc2c(c1)OCO2	hcDAF-12 act 6.0, hgDAF-12 ag 13.4 | hgDAF12 conf 12.1 | LXRb DAF12 ctr inactive
C[C@@H]1C[C@H](O)CCCCCC(=O)Cc2cc(O)cc(O)c2C(=O)O1	none (no result: GAA850 FXN act, DAX1 inh-1)
C/C(=N/NC(=O)c1cc(C2CC2)[nH]n1)c1cccs1	DAX1 inh-2 3.8, hcDAF-12 act 5.7, hgDAF-12 ag 15 | hgDAF12 conf inactive | LXRb DAF12 ctr inactive
CCCCCOc1ccc(/C=N/NC(=O)CSc2nnc(-c3ccc(OC)cc3)n2-c2ccc(C)cc2)cc1	none (no result: GAA850 FXN act, DAX1 inh-1)
CCOC(=O)CSc1nc2cc3c(cc2cc1C#N)OCO3	hgDAF-12 ag 14 | hgDAF12 conf 15 | LXRb DAF12 ctr inactive
O=C(OCC#CCSc1nnc(-c2cccc(F)c2)o1)c1ccc(F)cc1	none (no result: GAA850 FXN act, DAX1 inh-1, DAX1 inh-2)
COC(=O)[C@]12C[C@H](CC(=O)NCc3ccc(OC)c(OC)c3)C(=O)N(Cc3ccc(Cl)cc3Cl)C1=C[C@H](COCc1ccccc1)O[C@@H]2C	none (no result: GAA850 FXN act, DAX1 inh-1)
Fc1ccccc1Cn1nnc(-c2ccc3c(c2)OCO3)n1	DAX1 inh-2 3.7, hgDAF-12 ag 13.9, ssDAF-12 act 1.3 | hgDAF12 conf 18.7 | LXRb DAF12 ctr inactive
C/C(C=NNC(=O)CSc1nnc(-c2ccc(Cl)cc2)n1-c1ccc(C)cc1)=C\c1ccccc1	none (no result: GAA850 FXN act, DAX1 inh-1)
CCc1ccc(-c2cn3nc(C)c(C)nc3n2)cc1	none
O=C(CSc1nnc(NC(=O)c2ccccc2Cl)s1)Nc1ccc2c(c1)oc1ccccc12	hgDAF-12 ag 14.5 (no result: GAA850 FXN act, DAX1 inh-1) | hgDAF12 conf 10.9 | LXRb DAF12 ctr inactive
CCCCOc1ccc(C(=O)N/C(=C\c2ccc(OC)cc2)C(=O)OCc2ccco2)cc1	none
O=C(/C=C/c1cn(CC(O)CN2CCCCC2)c2ccccc12)c1ccccc1 (configuration not stated)	none
CC(OC(=O)c1cccc([N+](=O)[O-])c1)C(=O)NCc1ccc2c(c1)OCO2 (configuration not stated)	none
Nc1ccn([C@@H]2O[C@H](C(=O)N3CCN(C(=O)C(F)(F)F)CC3)[C@@H](O)[C@H]2O)c(=O)n1	none (no result: GAA850 FXN act, DAX1 inh-1)
COc1ccc(/C=N/Nc2ccccn2)cc1O	hgDAF-12 ag 17 | hgDAF12 conf 12 | LXRb DAF12 ctr inactive
CCOC(=O)C(Cc1ccccc1)CP(=O)(OC)[C@@H](C)NC(=O)OCc1ccccc1 (some centres not stated)	none (no result: GAA850 FXN act, DAX1 inh-1)
COC(=O)[C@]12C[C@H](CC(=O)NCCC(C)C)C(=O)N(CCC3=CCCCC3)C1=C[C@H](C(C)C)O[C@@H]2C1CC1	none (no result: GAA850 FXN act, DAX1 inh-1)
C=CCN=C1NC(CCc2ccccc2)C(C(=O)OC)=C(C)N1C (configuration not stated)	none (no result: GAA850 FXN act, DAX1 inh-1)
CCN(CC)C(=O)c1c(NC(=O)c2ccccc2)sc(C)c1C	none
Cc1ccc(C(=O)Nc2ccc3nc(C)sc3c2)s1	none
Cc1ccc(C(=O)Nc2ccc(SC(F)F)cc2)s1	DAX1 inh-2 4.2, hgDAF-12 ag 20 | hgDAF12 conf 13 | LXRb DAF12 ctr inactive
C/C(CC(C)C)=N/Nc1ccc([N+](=O)[O-])cc1[N+](=O)[O-]	none
NC(=O)c1cnccc1C=Cc1ccccc1	none
Cc1cccc(OCc2n[nH]c(=S)n2-c2ccccc2)c1	none
CCOC(CNC(=O)c1cc2c(=O)n(CC)c3ccccc3c2s1)OCC	none
Cc1ccn2cc(-c3cccc(NS(C)(=O)=O)c3)nc2c1	hgDAF-12 ag 13.7 | hgDAF12 conf 10.9 | LXRb DAF12 ctr inactive
Cc1cc2nc[nH]c2cc1[N+](=O)[O-]	none
Cc1cc(C(=O)CSc2nncn2C)c(C)n1-c1ccccc1	hgDAF-12 ag 16 | hgDAF12 conf 16 | LXRb DAF12 ctr inactive
O=C(NCC1CCCO1)c1sc2ccccc2c1Cl (configuration not stated)	hgDAF-12 ag 14 | hgDAF12 conf inactive | LXRb DAF12 ctr inactive
COc1ccc(CCNC(=O)c2ccccc2Cl)cc1OC	none
COc1ccccc1C(=O)O/N=C(\N)c1ccccc1Cl	hgDAF-12 ag 17 | hgDAF12 conf 11 | LXRb DAF12 ctr inactive
C/C(=N/NC(=O)c1ccoc1C)c1ccc(N2CCOCC2)cc1	DAX1 inh-2 3.7, hgDAF-12 ag 19 | hgDAF12 conf inactive | LXRb DAF12 ctr inactive
Cc1ccc([N+](=O)[O-])cc1NC(=O)C1CCN(S(C)(=O)=O)CC1	none
Cc1cc2nc(-c3ccc(SCC(=O)Nc4ccc(S(=O)(=O)NC5CC5)cc4)nc3)[nH]c2cc1C	DAX1 inh-2 4.5, hcDAF-12 act 5.6, hgDAF-12 ag 15.6, ssDAF-12 act 1.2 | hgDAF12 conf 17.0 | LXRb DAF12 ctr inactive
O=C(N/N=C/c1c(-c2ccccc2)[nH]c2ccccc12)c1cccnc1	hgDAF-12 ag 18 | hgDAF12 conf inactive | LXRb DAF12 ctr inactive
O=C(NC(CC1=CCCCC1)c1ccc2ccccc2c1)C(F)(F)F (configuration not stated)	none (no result: GAA850 FXN act, DAX1 inh-1)
